PubChem BioAssay (NCATS)
Results filed as inconclusive are left out. Unmarked numbers belong to inactive results. Calls of active or inactive are those of the source. The call rests on the fitted dose curve; in most records, active means well fitted cell-killing curve with a large enough effect; inconclusive means small, poorly fitted or top-dose-only effect, or effect the other way; inactive means flat fitted curve, though single readings scatter.

What follows are molecules tested on CAOV3 (assay: Primary qHTS to identify gynecologic anti-cancer compounds using libraries of approved drugs and bioactive compounds (AID 1345084; further: nearly all actives have a fitted effect of over 55% in size)). Conditions: Gynecologic cancer cell panel viability, ATPlite luminescence, 48 h; series mostly up to 57.5 µM; activity change, negative = cytotoxicity: at the top concentration.
Description: National Center for Advancing Translational Sciences [NCATS] Assay Overview: Chemotherapeutic drug responses vary from cancer to cancer and from patient to patient. These variations could be caused by a number of factors including patient genomic background, tumor mutations, tumor heterogeneity, and aspects of drug treatment. Chemotherapeutic drug resistance is also a common issue and can lead to ineffective treatment and patient death. Here we have profiled the cell killing effects of thousands of compounds to characterize the responses in three gynecological cancers, identify cancer-selective compounds, and understand the diversity of responses to these compounds from pan-cancer suppressors to single cell line selective compounds. In this assay, we screened a 7,914 compound drug library that included approved drug and bioactive compounds in six ovarian, three cervical, and […] placental cancer cell lines using the ATPlite assay for cell viability. […] The cervical cancer cell lines included HeLa, Ca Ski, and C-33 A. The placental cancer cell lines included JEG-3. HEK 293T cells were used as the control cell line to determine the selectivity index. ATPlite is a luminescence based assay reliant on the conversion of a luciferase substrate to light in the presence of ATP. As a cytotoxic compound will suppress growth and decrease the number of cells, the concentration of ATP will decrease, and less light signal will be detected in the well.
Assay Protocol Summary: 1,000 cells in 4 uL of media were dispensed into white, solid bottom 1536-well plates using a Multidrop Combi (Thermo Scientific). The Assay plates were incubated for 16 hours at 37 C with 5% CO2 in assay plates, followed by the addition of 23 nL of DMSO or drug dissolved in DMSO. Each compound was assayed in five concentrations (0.092, 0.46, 2.3, 11.5, and 57.5 uM), using the automated Wako 1536 Pin Tool workstation and incubated at 37 C with 5% CO2 48 hours. 4 uL of ATPlite, the ATP monitoring reagent, was then added to the each well of the assay plates using the Multidrop Combi reagent dispenser followed by incubation for 15 minutes at room temperature. The resulting luminescence was measured using the ViewLux plate reader.
On the % scale 0 is the no-effect control and ±100 the full control effect; potency means the concentration at half of the fitted maximal effect.

Row | SMILES | activity change, negative = cytotoxicity | Potency
1 | c1ccc([C@H]2CN3CCSC3=N2)cc1 | -9.77% | 
2 | CC(=O)Oc1ccccc1C(=O)O | 4.81% | 
3 | Cc1csc(NC(=O)c2sc3nc4c(c(C(F)(F)F)c3c2N)CCC4)n1 |  | 1.12 µM (active)
4 | CCCS(=O)(=O)Nc1ccc(F)c(C(=O)c2c[nH]c3ncc(-c4ccc(Cl)cc4)cc23)c1F | 9.17% | 
5 | CC(c1cc2ccccc2s1)N(O)C(N)=O (stereo not given) | -5.28% | 
6 | CC(C[N+](C)(C)C)OC(N)=O (stereo not given) | 1.37% | 
7 | Nc1ccc(S(=O)(=O)Nc2ccnn2-c2ccccc2)cc1 | -25.5% [at 25.3 µM] | 
8 | Cc1ccc(N(CC2=NCCN2)c2cccc(O)c2)cc1 | 24.3% | 
9 | Cc1ccnc(NS(=O)(=O)c2ccc(NC(=O)Nc3ccc(S(=O)(=O)Nc4nccc(C)n4)cc3)cc2)n1 | 12.8% | 
10 | CC(C)NCC(O)COc1ccc(COCCOC(C)C)cc1 (stereo not given) | -5.19% | 
11 | CCN(CC)CCCC(C)Nc1ccnc2cc(Cl)ccc12 (stereo not given) | -18.6% [at 11.6 µM] | 
12 | CCCCNc1cc(C(=O)O)cc(S(N)(=O)=O)c1Oc1ccccc1 | 0.841% | 
13 | Clc1cccc(Cl)c1NC1=NCCN1 | 17.9% | 
14 | O=C(c1cc(Cc2n[nH]c(=O)c3ccccc23)ccc1F)N1CCN(C(=O)C2CC2)CC1 | -6.7% | 
15 | COc1ccc2nc(S(=O)Cc3ncc(C)c(OC)c3C)[nH]c2c1 (stereo not given) | -9.51% | 
16 | CC1(C)CNc2cc(NC(=O)c3cccnc3NCc3ccncc3)ccc21 | 11.5% | 
17 | Cc1n[nH]c(C)c1Cc1sc2c(c1C(=O)N1C[C@H](O)CO1)c(=O)n(C)c(=O)n2CC(C)C | -4.1% | 
18 | CN(C)c1ccc(Nc2nc(N)n(C(=O)c3c(F)cccc3F)n2)cc1 | -1.4% | 
19 | CCOc1cc(C(=O)Nc2ccc(Cl)c(-c3nc4ccccc4[nH]3)c2)cc(OCC)c1OCC | 5.46% | 
20 | O=C1CCc2cc(OCCCCc3nnnn3C3CCCCC3)ccc2N1 | 3.11% | 

Row | SMILES | activity change, negative = cytotoxicity | Potency
21 | CCC(C)(C)C(=O)O[C@H]1C[C@@H](C)C=C2C=C[C@H](C)[C@H](CC[C@@H]3C[C@@H](O)CC(=O)O3)[C@H]21 | -21.7% | 
22 | OC(CN1CCC(Cc2ccc(F)cc2)CC1)c1ccc(Cl)cc1 (stereo not given) | -6.59% | 
23 | CCC(C)n1ncn(-c2ccc(N3CCN(c4ccc(OC[C@H]5CO[C@](Cn6cncn6)(c6ccc(Cl)cc6Cl)O5)cc4)CC3)cc2)c1=O (stereo not given in full) | -3.78% | 
24 | Cn1cnc([N+](=O)[O-])c1Sc1ncnc2nc[nH]c12 |  | inactive
25 | COc1nc(-c2ccc3c(c2)OCO3)n(-c2ccc(NC(=O)CSc3ccccc3)cc2)n1 | 5.3% | 
26 | NCCc1ccc(O)c(O)c1 | -1.92% | 
27 | Cc1ccccc1C(OCCN(C)C)c1ccccc1 (stereo not given) | -23.4% | 
28 | COc1cc2nccc(Oc3ccc(NC(=O)NC4CC4)c(Cl)c3)c2cc1C(N)=O | -30.2% | 
29 | O=NN(CCCl)C(=O)NCCCl | -9.14% | 
30 | N[C@@H]1CONC1=O | 9.18% | 
31 | CC(C)(N)C(=O)N[C@H](COCc1ccccc1)C(=O)N1CCC2(CC1)CN(S(C)(=O)=O)c1ccccc12 | -0.828% | 
32 | CC[C@H](Nc1ncnc2nc[nH]c12)c1nc2cccc(F)c2c(=O)n1-c1ccccc1 | -6.79% [at 11.6 µM] | 
33 | CCCc1nn(C)c2c(=O)[nH]c(-c3cc(S(=O)(=O)N4CCN(C)CC4)ccc3OCC)nc12 |  | inactive
34 | CS(=O)(=O)c1cccc(CNc2nc(Nc3ccc4c(c3)CCC(=O)N4)ncc2C(F)(F)F)c1 | -22.7% | 
35 | CCOC(=O)C1=C[C@]2(CC)CCCN3CCc4c(n1c1ccccc41)[C@@H]32 | -5.46% | 
36 | COc1ccc(CCN2CCN(CCCc3ccccc3)CC2)cc1OC | -5% | 
37 | Cc1oncc1C(=O)Nc1ccc(C(F)(F)F)cc1 |  | 12.6 µM (active)
38 | CCc1ccc(CCOc2ccc(CC3SC(=O)NC3=O)cc2)nc1 (stereo not given) | -4.3% | 
39 | C[C@@H]1CN(Cc2ccc(F)cc2)[C@@H](C)CN1C(=O)c1cc2c(C(=O)C(=O)N(C)C)cn(C)c2cc1Cl | 3.08% | 
40 | COc1c(Cl)cc2c([nH]c3cnccc32)c1NC(=O)c1cccnc1C | -0.0741% | 
